The target of experiment [1] is Sphingosine kinase 1 (Homo sapiens) (UniProt Q9NYA1). Conditions: at 1 µM.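 Further: mean SPHK1 inhibition value reported from the GSK PKIS kinase panel screen.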
Experiment [2] concerns the target T1, Sphingosine kinase 2 (Homo sapiens) (UniProt Q9NRA0).
T1 sequence (whole entry): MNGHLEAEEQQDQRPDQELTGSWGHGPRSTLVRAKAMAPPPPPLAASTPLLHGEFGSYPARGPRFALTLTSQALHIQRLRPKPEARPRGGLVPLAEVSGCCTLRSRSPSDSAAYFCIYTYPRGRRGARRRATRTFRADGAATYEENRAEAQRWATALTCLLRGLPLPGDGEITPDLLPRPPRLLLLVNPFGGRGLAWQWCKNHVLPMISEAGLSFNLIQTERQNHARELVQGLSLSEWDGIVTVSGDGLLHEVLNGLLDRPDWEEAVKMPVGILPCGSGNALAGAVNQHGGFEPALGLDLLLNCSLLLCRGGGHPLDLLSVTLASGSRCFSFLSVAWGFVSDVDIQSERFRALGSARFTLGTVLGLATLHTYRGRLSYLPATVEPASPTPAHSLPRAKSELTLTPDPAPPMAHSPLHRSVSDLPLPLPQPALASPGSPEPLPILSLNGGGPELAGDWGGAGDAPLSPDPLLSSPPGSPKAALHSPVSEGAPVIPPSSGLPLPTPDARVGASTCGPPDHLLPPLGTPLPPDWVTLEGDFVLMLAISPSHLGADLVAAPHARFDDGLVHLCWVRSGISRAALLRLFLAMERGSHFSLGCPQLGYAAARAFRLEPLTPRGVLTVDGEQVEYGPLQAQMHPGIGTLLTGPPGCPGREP
The note with it: at 0.1 µM.

For experiment [3], the target named is T1, Sphingosine kinase 2 (Homo sapiens). The note with it: at 1 µM.
The target in experiment [4] is Casein kinase II subunit alpha (Homo sapiens) (UniProt P68400). The note with it: at 0.1 µM.
Casein kinase II subunit alpha (Homo sapiens), sequence (P68400 whole entry, looked up): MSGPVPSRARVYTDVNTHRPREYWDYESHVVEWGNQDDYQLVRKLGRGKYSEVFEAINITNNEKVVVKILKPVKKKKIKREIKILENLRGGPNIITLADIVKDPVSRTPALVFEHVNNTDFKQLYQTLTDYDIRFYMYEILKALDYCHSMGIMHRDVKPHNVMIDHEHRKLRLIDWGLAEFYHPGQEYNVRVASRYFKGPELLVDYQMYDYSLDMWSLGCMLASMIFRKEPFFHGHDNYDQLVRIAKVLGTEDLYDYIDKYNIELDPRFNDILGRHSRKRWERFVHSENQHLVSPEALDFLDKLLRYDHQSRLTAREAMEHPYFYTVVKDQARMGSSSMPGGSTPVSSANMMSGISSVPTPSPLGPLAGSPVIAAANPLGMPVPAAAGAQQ
Experiment [5] shares this target. Conditions: at 1 µM.
The target in experiment [6] is T2, Inhibitor of nuclear factor kappa-B kinase subunit alpha (Homo sapiens) (UniProt O15111).
T2 sequence (whole entry): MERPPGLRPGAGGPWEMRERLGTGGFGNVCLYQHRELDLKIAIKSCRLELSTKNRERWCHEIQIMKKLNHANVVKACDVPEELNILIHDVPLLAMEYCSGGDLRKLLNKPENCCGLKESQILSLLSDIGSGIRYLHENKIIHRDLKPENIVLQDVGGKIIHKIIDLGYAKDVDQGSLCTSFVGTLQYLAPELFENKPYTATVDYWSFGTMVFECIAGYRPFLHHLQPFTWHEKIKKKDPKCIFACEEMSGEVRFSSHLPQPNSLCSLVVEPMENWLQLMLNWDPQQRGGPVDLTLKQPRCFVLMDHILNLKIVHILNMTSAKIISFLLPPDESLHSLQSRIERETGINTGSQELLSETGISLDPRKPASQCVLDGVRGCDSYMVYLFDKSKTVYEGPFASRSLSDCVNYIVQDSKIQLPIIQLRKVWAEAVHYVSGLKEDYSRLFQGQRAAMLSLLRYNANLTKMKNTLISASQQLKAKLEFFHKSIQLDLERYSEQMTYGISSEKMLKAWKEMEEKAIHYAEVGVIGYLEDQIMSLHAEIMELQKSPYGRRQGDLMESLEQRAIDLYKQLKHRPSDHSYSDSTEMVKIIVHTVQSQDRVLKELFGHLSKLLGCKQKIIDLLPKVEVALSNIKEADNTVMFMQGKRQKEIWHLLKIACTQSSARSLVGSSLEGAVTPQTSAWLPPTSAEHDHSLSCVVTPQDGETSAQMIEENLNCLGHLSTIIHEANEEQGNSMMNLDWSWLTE
Conditions: at 0.1 µM.

Experiment [7] has as its target T2, Inhibitor of nuclear factor kappa-B kinase subunit alpha (Homo sapiens). The note with it: at 1 µM.
Experiment [8] deals with T3, Inhibitor of nuclear factor kappa-B kinase subunit beta (Homo sapiens) (UniProt O14920).
T3 sequence (whole entry): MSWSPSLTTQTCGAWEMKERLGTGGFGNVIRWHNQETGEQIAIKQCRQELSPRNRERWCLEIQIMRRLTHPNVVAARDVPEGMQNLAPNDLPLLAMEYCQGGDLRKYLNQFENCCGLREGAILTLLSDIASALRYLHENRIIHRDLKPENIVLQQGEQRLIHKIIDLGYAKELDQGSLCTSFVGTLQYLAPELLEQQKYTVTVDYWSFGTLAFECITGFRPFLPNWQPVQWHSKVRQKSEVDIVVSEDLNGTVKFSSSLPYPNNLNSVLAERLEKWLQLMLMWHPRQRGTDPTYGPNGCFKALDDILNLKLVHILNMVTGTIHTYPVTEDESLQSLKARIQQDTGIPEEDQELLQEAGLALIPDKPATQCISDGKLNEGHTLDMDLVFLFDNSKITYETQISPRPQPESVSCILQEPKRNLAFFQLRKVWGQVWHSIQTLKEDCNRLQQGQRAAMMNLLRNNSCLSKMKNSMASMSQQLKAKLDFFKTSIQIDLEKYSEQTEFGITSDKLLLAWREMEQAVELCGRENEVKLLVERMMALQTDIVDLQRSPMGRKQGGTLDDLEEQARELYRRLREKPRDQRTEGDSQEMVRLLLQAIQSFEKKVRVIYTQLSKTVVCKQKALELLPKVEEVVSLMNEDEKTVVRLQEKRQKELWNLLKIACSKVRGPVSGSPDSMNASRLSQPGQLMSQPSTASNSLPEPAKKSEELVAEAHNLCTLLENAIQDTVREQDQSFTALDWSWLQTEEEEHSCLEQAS
Conditions: at 0.1 µM.

Experiment [9] addresses T3, Inhibitor of nuclear factor kappa-B kinase subunit beta (Homo sapiens). Conditions: at 1 µM.
Experiment [10] deals with T4, Inhibitor of nuclear factor kappa-B kinase subunit epsilon (Homo sapiens) (UniProt Q14164).
T4 sequence (whole entry): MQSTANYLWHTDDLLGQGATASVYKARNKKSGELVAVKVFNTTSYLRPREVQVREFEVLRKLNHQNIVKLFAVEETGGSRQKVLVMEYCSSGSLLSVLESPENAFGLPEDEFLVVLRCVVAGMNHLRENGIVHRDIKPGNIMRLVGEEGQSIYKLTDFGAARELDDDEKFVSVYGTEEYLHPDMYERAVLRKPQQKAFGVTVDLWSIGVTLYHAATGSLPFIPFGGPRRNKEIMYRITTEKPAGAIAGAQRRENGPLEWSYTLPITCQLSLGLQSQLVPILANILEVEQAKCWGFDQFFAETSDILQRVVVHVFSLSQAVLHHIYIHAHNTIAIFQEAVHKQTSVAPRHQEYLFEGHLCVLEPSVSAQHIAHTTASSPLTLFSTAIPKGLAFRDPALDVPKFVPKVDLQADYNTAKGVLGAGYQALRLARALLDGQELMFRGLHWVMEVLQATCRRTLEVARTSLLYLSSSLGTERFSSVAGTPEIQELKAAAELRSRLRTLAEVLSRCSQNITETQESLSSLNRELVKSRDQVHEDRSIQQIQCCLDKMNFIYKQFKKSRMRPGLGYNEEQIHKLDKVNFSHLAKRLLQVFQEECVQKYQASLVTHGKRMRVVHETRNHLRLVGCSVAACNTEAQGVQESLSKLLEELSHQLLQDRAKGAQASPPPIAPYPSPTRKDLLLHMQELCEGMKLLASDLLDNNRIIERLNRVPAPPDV
Conditions: at 0.1 µM.

The target in experiment [11] is T4, Inhibitor of nuclear factor kappa-B kinase subunit epsilon (Homo sapiens). The note with it: at 1 µM.
Experiment [12] concerns the target T5, Serine/threonine-protein kinase Nek1 (Homo sapiens) (UniProt Q96PY6).
T5 sequence (whole entry): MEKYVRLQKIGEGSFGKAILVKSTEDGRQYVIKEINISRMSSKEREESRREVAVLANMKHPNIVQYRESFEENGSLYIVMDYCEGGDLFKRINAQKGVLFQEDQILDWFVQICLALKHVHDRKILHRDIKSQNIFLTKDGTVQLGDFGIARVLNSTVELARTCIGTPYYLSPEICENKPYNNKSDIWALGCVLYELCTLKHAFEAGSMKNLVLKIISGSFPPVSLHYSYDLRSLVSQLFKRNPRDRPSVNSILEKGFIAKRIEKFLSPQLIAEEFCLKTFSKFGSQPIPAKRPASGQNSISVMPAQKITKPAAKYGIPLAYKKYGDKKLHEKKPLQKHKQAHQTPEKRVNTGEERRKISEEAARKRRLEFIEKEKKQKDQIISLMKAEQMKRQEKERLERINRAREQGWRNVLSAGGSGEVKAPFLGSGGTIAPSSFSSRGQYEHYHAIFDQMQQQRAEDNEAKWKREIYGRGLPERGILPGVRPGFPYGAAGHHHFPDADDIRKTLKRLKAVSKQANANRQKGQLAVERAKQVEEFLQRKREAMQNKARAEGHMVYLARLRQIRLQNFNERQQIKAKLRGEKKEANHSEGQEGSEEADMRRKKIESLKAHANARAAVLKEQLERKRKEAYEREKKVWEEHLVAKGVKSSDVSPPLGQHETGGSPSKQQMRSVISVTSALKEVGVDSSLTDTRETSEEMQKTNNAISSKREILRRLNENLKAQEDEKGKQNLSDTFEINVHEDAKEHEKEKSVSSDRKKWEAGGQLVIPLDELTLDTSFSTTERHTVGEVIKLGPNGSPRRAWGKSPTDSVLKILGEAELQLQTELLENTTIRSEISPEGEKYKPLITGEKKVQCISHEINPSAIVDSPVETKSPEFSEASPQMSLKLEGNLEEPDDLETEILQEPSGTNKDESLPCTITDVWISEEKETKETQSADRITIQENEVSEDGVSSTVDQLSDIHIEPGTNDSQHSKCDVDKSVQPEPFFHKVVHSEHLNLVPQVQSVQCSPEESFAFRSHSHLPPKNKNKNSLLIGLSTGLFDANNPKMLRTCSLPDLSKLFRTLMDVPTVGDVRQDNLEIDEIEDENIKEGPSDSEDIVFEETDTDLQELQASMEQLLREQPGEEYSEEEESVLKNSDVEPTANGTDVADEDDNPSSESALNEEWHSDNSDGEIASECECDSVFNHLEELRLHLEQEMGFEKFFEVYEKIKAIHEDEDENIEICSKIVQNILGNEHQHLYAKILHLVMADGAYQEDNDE
The note with it: at 0.1 µM.

Experiment [13] addresses T5, Serine/threonine-protein kinase Nek1 (Homo sapiens). Conditions: at 1 µM.
The target in experiment [14] is T6, Serine/threonine-protein kinase Nek2 (Homo sapiens) (UniProt P51955).
T6 sequence (whole entry): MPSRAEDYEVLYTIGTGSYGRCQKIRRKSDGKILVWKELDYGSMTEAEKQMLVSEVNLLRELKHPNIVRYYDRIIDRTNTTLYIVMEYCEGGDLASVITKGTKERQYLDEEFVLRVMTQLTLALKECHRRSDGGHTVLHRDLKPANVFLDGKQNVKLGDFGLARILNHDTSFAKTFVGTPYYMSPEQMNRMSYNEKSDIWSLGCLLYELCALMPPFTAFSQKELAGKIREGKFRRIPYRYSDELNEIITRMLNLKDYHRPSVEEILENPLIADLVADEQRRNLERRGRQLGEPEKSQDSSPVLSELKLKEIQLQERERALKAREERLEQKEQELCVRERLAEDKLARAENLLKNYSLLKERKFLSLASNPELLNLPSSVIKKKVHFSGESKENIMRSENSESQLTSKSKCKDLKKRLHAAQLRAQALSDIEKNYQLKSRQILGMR
The note with it: at 0.1 µM.

Experiment [15] deals with T6, Serine/threonine-protein kinase Nek2 (Homo sapiens). The note with it: at 1 µM.
Experiment [16] deals with Serine/threonine-protein kinase Nek6 (Homo sapiens) (UniProt Q9HC98). Conditions: at 0.1 µM.
Serine/threonine-protein kinase Nek6 (Homo sapiens), sequence (Q9HC98 whole entry): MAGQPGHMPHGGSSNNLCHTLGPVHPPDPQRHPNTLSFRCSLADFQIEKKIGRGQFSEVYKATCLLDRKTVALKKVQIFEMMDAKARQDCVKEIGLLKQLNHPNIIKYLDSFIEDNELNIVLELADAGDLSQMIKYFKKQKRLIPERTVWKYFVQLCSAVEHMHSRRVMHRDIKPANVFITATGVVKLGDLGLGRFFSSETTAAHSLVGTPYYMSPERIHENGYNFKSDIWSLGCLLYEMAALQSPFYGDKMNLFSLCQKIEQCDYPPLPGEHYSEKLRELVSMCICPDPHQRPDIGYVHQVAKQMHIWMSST
Experiment [17] has the same target. Conditions: at 1 µM.
For experiment [18], the target named is Serine/threonine-protein kinase Nek7 (Homo sapiens) (UniProt Q8TDX7). Conditions: at 0.1 µM.
Serine/threonine-protein kinase Nek7 (Homo sapiens), sequence (Q8TDX7 whole entry, looked up): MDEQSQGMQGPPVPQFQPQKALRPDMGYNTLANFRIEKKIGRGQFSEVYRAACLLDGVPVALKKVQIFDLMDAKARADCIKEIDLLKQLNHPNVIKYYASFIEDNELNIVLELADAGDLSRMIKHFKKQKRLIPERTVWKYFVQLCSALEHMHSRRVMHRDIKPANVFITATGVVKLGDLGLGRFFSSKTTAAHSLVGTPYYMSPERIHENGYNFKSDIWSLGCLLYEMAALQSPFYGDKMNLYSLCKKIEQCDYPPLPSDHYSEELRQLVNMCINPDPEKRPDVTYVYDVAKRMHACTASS
The target is the same in experiment [19]. Conditions: at 1 µM.
In experiment [20] the target is T7, Serine/threonine-protein kinase Nek9 (Homo sapiens) (UniProt Q8TD19).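 Further: reported value is the mean percent inhibition of NEK9.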
T7 sequence (whole entry): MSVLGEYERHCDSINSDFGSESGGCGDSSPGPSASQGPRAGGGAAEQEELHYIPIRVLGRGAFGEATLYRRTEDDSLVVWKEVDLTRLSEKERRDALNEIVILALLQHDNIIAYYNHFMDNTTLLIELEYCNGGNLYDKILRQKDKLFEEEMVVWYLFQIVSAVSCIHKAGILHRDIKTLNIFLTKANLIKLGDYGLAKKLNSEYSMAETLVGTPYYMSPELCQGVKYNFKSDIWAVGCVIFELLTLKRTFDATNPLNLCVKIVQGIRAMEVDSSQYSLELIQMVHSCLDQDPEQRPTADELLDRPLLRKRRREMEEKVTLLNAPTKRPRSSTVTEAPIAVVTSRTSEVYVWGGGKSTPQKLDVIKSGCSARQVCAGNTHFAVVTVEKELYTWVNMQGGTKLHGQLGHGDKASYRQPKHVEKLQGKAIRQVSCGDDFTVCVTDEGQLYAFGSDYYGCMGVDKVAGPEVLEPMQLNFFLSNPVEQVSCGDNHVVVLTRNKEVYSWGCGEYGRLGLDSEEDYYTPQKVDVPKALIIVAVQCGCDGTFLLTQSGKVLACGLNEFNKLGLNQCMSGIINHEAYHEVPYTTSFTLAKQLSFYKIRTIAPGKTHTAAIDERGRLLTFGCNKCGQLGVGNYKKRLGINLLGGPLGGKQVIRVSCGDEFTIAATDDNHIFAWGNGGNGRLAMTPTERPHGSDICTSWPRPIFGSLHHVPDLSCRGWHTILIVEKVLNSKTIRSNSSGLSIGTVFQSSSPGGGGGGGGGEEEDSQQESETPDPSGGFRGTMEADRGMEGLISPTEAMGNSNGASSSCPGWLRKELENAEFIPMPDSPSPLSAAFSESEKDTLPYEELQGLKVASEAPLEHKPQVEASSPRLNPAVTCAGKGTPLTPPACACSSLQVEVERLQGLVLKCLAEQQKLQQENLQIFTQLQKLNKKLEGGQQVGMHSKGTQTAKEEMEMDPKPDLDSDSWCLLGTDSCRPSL
The note with it: at 0.1 µM.

Sphingosine kinase 1 (Homo sapiens), sequence (Q9NYA1 whole entry): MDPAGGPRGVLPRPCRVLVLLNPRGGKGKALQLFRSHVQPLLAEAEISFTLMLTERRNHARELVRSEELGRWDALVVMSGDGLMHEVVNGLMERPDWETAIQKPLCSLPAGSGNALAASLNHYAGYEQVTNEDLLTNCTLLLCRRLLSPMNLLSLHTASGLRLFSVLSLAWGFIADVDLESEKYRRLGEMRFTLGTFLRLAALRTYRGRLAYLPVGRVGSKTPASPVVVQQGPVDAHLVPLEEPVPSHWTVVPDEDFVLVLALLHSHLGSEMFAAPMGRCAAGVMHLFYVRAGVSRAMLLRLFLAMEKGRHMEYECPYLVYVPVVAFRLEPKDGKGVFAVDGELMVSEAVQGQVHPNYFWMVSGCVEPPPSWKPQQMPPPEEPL

For `CS(=O)(=O)Nc1ccc(-c2ccc3c(NC(=O)C4CC4)n[nH]c3c2)cc1`, the inhibition in experiment [1] is -3.21%; in experiment [2], 1.2%; in experiment [3], 0%; in experiment [4], 2.09%; in [5], 0.41%; in experiment [6] it was 6.65%. Also, the inhibition in experiment [7] was -3.42%; in [8], 3.69%; in experiment [9] it was 1.2%; in experiment [10], -0.23%; in experiment [11], 2.67%; in experiment [12], 1.54%. The inhibition in [13] was -3.13%; in experiment [14], 4.81%; in experiment [15], 3.7%; in experiment [16] it was 1.17%; in [17] it was -2.29%; in experiment [18], 4.35%. Besides, the inhibition in experiment [19] was 2.55%; in experiment [20], 2.89%.
